Source: PubChem BioAssay
Hits are enriched below; roughly 3% of the tested compounds scored in any of these assays.
C8 TRAIL sens: sensitizes caspase-8 expressing cells to TRAIL; NB7+C8 cells + TRAIL, ATPlite viability luminescence; inhibition (viability loss, TRAIL sensitization), % at 10 µM; 1% of 360,000 active;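 active means compounds causing at least 50% loss of cell viability in the single-dose screen, relative to plate controls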
SENP6 inh: blocks the human protease SENP6; Q9GZR1; Recombinant SENP6 catalytic domain, aminoluciferin luminescence; inhibition, % at 10 µM; 1.8% of 330,000 active; AID 2599;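 active means inhibition above about 50% at the single tested dose, limit read from the data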;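 further: plate controls were DMSO wells with enzyme for no effect and DMSO wells lacking enzyme for full effect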
Target sequence (Q9GZR1 628-1112 limits assumed): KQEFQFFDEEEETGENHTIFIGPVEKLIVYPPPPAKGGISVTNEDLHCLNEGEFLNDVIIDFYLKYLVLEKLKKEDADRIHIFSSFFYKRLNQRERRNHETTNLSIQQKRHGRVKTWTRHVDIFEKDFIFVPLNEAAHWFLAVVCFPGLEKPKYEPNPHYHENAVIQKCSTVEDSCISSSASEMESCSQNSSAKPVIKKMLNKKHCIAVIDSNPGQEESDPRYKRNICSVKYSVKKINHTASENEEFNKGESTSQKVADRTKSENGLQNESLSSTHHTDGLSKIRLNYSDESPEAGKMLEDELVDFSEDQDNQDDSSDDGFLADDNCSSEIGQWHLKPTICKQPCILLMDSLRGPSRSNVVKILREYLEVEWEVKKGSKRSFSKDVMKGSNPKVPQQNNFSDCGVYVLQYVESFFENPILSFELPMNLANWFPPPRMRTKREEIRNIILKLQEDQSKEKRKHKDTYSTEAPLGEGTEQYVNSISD
PPC-1+TRAIL kill: PPC-1 cancer cell killing with TRAIL present. AID 1443. cell killing (% activity), % at 4 µM or 5 µM. 0.41% of 220,000 active. PPC-1 cells + TRAIL, ATPLite viability luminescence;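 active means cell killing above 50% in the first pass at 4 µM, then a duplicate retest at 5 µM averaging 50% or more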;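 further: plate controls were cells with TRAIL plus DMSO for no effect and medium-only wells lacking cells for full effect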
SENP7 block: SENP7 protease inhibition; 1.5% of 330,000 active; recombinant SENP7, Z-RLRGG-aminoluciferin luminescence, 40 min; AID 434973; inhibition, % at 5 µM; Q9BQF6;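 active means inhibition above about 50% at the single test dose, limit read from the data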;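 further: plate controls were DMSO with enzyme for no effect and no enzyme buffer wells for full effect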
SENP8 block-1: inhibitors of human SENP8 protease; 1.2% of 330,000 active; purified SENP8, Z-RLRGG-aminoluciferin cleavage, luminescence; inhibition, % at 10 µM; Q96LD8; in the data active means inhibition above about 50%
SENP8 block-2: inhibitors of human SENP8 protease; recombinant SENP8, Nedd8 substrate fluorescence; AID 602440; Q96LD8; 0.64% of 360,000 active; inhibition, % at 20 µM; in the data active means inhibition mostly above about 40%, no sharp cut-off; inactive means mostly below about 27%
SENP8 conf: human SENP8 inhibition, confirmed | shares compounds with SENP7 block | Recombinant SENP8, Z-RLRGG-aminoluciferin luminescence, 60 min | inhibition, % at 12.5 µM | 40% of 6,200 active;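 active means mean inhibition across replicates above about 50%, limit read from the data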
SENP6 confirm: confirmation of human SENP6 protease inhibitors | AID 488915 | 58% of 6,200 active | recombinant SENP6, Z-RLRGG-aminoluciferin luminescence | inhibition, % at 12.5 µM | shares compounds with SENP7 block
SENP7 conf: confirmation of human SENP7 protease inhibitors. shares compounds with SENP7 block. recombinant SENP7, Z-RLRGG-aminoluciferin luminescence, 40 min. inhibition, % at 12.5 µM. 69% of 6,200 active
Casp3 SENP sel: caspase-3 inhibition (SENP selectivity assay) | shares compounds with SENP7 block | purified caspase-3, Z-DEVD-aminoluciferin luminescence, 60 min | inhibition, % at 12.5 µM | 60% of 6,200 active | AID 488918;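 active means mean inhibition above about 50%, limit read from the data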;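 further: plate controls were enzyme with DMSO for no effect and wells without caspase-3 for full effect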
Target sequence (P42574 28-227 limits assumed): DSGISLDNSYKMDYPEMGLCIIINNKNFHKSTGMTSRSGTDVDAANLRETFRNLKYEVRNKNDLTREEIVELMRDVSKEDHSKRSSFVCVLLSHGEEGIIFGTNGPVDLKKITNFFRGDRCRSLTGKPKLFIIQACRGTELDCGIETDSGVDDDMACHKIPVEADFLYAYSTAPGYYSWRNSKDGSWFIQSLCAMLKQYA
SENP luc ctr: luminescence interference (SENP counter-screen); shares compounds with SENP7 block; 39% of 6,200 active; Pre-incubated SENP8/Z-RLRGG-aminoluciferin, luciferase luminescence interference; inhibition, % at 12.5 µM; AID 488919;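 active means mean inhibition above about 50% when retested at one dose, limit read from the data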;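 further: plate controls were DMSO wells with completed reaction for no effect and substrate without enzyme for full effect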
Starred values were filed as active, the others as inactive; i = inactive; . = not tested or not shown.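 How the source made its calls, unless noted: active means mean inhibition above about 50% in the one-dose retest (limit read from the data); inactive means the rest.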

SMILES	C8 TRAIL sens	SENP6 inh	PPC-1+TRAIL kill	SENP7 block	SENP8 block-1	SENP8 block-2	SENP8 conf	SENP6 confirm	SENP7 conf	Casp3 SENP sel	SENP luc ctr
O=C(CSc1n[nH]c(=O)[nH]c1=O)Nc1ccc(SC(F)F)cc1	-14.1	2.2	.	6.3	-2.2	-0.7	.	.	.	.	.
COc1cc(/C=N/NC(=O)c2ccc(CN3C(=O)c4cccc5cccc3c45)cc2)cc(OC)c1O	-0.2	-14.7	20.0	-0.1	-1.4	-419.9	.	.	.	.	.
COc1ccc(CCNC(=O)Cn2c(=O)[nH]c3ccsc3c2=O)cc1OC	-7.2	11.8	15.5	-2.3	2.8	2.5	.	.	.	.	.
Cc1ccc(-n2nc3cc(C)c(N)cc3n2)cc1	12.2	39.3	2.1	-0.5	13.1	i	.	.	.	.	.
COc1ccc(N2CCN(c3n[nH]c(N)n3)CC2)cc1	-9.9	15.3	0.5	-3.8	3.5	12.9	.	.	.	.	.
O=C(NCCCO)c1c(O)c2cccc3c2n(c1=O)CCC3	-7.0	-6.6	.	-3.2	2.9	-36.0	.	.	.	.	.
C#CCN(C[C@H]1[C@H](OC(=O)NCc2ccc(OC)c(OC)c2)[C@H](OC(=O)NCc2ccc(OC)c(OC)c2)C[C@@H](C(=O)OC)[C@H]1C(=O)OC)S(=O)(=O)c1ccc(C)cc1	10.8	.	.	.	.	2.5	.	.	.	.	.
CCOc1ccc(-c2nnc(-c3cccs3)o2)cc1	37.4	48.2	36.7	85.4*	73.2*	-284.3	38.0	61.9*	60.4*	72.4*	22.2
Cc1cccc(NCc2ccccc2O)c1C	-1.9	-4.2	11.7	2.7	-7.4	29.4	.	.	.	.	.
CCCCNC(=S)NNC(=O)C1=NN(c2cc(C)ccc2C)C(=O)CC1	-9.8	-5.6	.	-6.7	-1.4	1.7	.	.	.	.	.
Oc1ccccc1/C=N/Nc1nc2ccccc2o1	37.6	82.5*	38.3	78.9*	68.7*	-26.0	27.6	61.9*	92.5*	66.2*	31.2
Nc1ccn([C@@H]2O[C@H](CN=C3NS(=O)(=O)c4ccccc43)[C@@H](O)[C@H]2O)c(=O)n1	-15.6	.	.	.	.	8.8	.	.	.	.	.
O=C(O)C1CCN(Cc2ccccn2)CC1	-2.1	82.9*	27.5	2.2	4.8	14.6	11.0	1.2	5.2	5.9	3.0
CCOc1ccc(-c2cccc(NC(=O)c3ccc(Br)o3)c2)nn1	-0.8	-10.6	.	-7.2	-6.8	2.6	.	.	.	.	.
CC(C)(C)c1ccc(O)c(O)c1	-18.6	2.0	.	3.8	-3.8	16.3	.	.	.	.	.
O=C1/C(=C/c2cccs2)Cc2ccccc21	-0.5	91.0*	-4.6	92.3*	84.2*	7.0	82.6*	90.9*	98.6*	86.7*	70.4*
CCn1cc(C(=O)NCc2ccc(C)cc2)c(=O)c2cc(S(=O)(=O)N(C)C)ccc21	-4.1	4.5	.	-9.3	-7.6	17.4	.	.	.	.	.
CC(C)(C)c1ccc(OCc2ccc(C(=O)NN)o2)cc1	30.8	-4.3	27.1	-1.6	2.1	-1.5	.	.	.	.	.
N#CC1(c2ccc(NC(=O)c3ccccc3F)cc2)CCCC1	44.4	84.3*	37.3	76.5*	75.5*	16.9	79.5*	76.9*	93.0*	74.3*	63.6*
COc1ccc(C=NNC(=O)CCCC(=O)NN=Cc2ccc(OC)c(OC)c2)cc1OC	1.5	.	.	.	.	-22.5	.	.	.	.	.
Clc1ccc2c(SCC3CO3)c3ccccc3nc2c1 (centres undefined)	9.8	.	.	.	.	-456.2	.	.	.	.	.
O=C(COc1ccc2c3c(c(=O)oc2c1)CCC3)Nc1ccccn1	8.1	0.6	.	89.4*	38.2	-242.3	31.1	28.3	13.5	66.3*	19.3
O=S(=O)(c1ccc(Cl)c(C(F)(F)F)c1)N1CCN(c2ccccn2)CC1	-1.0	-13.4	22.9	-10.3	-4.8	4.9	.	.	.	.	.
O=C(C1CC1)N1CCC(c2nc(-c3ccc(S(=O)(=O)N4CCCC4)cc3)no2)CC1	9.5	10.1	-3.5	83.6*	-4.1	14.3	8.6	9.8	-0.8	-6.3	-9.2
O=C(Nc1cccc(-c2ccc(N3CCCCC3)nn2)c1)c1ccc(Br)o1	78.4*	88.6*	.	82.8*	76.1*	-41.8	72.8*	78.7*	93.9*	81.6*	60.1*
SMILES	C8 TRAIL sens	SENP6 inh	PPC-1+TRAIL kill	SENP7 block	SENP8 block-1	SENP8 block-2	SENP8 conf	SENP6 confirm	SENP7 conf	Casp3 SENP sel	SENP luc ctr
CC(=O)Oc1ccc2c(=O)c(-c3nc4ccccc4s3)coc2c1	68.7*	97.8*	36.6	99.1*	94.3*	-112.0	44.9	38.8	29.9	71.9*	51.3*
Cc1ccc(S(=O)(=O)Cc2ccc(C(=O)OCc3ccccc3)cc2)cc1	1.2	-13.3	-1.5	0.2	5.9	11.5	.	.	.	.	.
COc1ccccc1N(CC(=O)NCCc1ccccc1)C(=O)CCC(=O)Nc1cc(C)ccn1	-4.8	-28.0	.	6.0	14.4	1.7	.	.	.	.	.
CC1(C(=O)Nc2cccc3ccccc23)CC1(Br)Br (centres undefined)	22.5	59.7*	5.4	7.5	22.9	-385.7	12.5	20.7	4.8	4.7	-2.8
N#CCSc1nnc2sc3ccccc3n12	-4.4	-14.2	1.4	87.1*	-1.9	7.4	9.2	9.4	-9.0	-3.2	0.1
O=C(CSc1ncnc2ccccc12)c1cccs1	2.9	-65.6	1.6	55.9*	8.4	2.2	30.1	51.8*	87.4*	26.9	7.2
O=C(N/N=C/C(Br)=C\c1ccccc1)c1cccs1	-2.8	62.7*	10.8	29.9	51.7*	8.6	18.5	48.8	76.8*	30.0	6.8
Brc1ccc(-c2ncc(-c3ccccc3)cn2)cc1	10.5	6.8	-1.5	74.1*	19.8	17.8	10.8	11.5	-5.5	-2.6	-2.2
Cc1cc(N)n(-c2nc3ccccc3s2)n1	48.5	86.9*	.	93.5*	86.3*	8.8	91.6*	92.8*	100.1*	92.9*	40.2
S=c1nc(-c2ccccc2)oc2c1CCCC2	-3.7	92.1*	24.1	88.1*	74.7*	20.1	35.6	48.3	62.6*	41.0	54.2*
CCc1noc(C)c1C(=O)Nc1nc2ccc(F)cc2s1	18.4	81.2*	.	65.8*	64.2*	-34.4	76.3*	75.6*	94.0*	74.6*	70.8*
CCC(C)NC(=O)C1CCN(C(=O)N(C)C)CC1 (centres undefined)	-15.4	5.5	23.6	101.7*	-5.1	14.7	-1.3	-1.4	-4.3	-3.6	-5.8
O=C(NCc1ccccc1)c1ccc(OC2CSC2)cc1	3.8	-4.1	7.9	-10.4	-11.1	20.0	.	.	.	.	.
Nc1cccc(/C=C/c2ccncc2)c1	4.4	6.2	1.4	8.6	-3.9	-40.7	.	.	.	.	.
